Rab9 prom act = qHTS Assay for Rab9 Promoter Activators; Potency, µM (doses to about 9.22 µM), for the others: at the highest dose activation, negative = inhibition, usual class: activators; actives 2.8% (n = 320,000); Huh7 Rab9 promoter-luciferase reporter, luminescence, 24 h; also: % of control where 0% means no effect; nearly all actives have a fitted effect of over 60% in size
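Luminescence read-out: Huh7 cells stably expressing Rab9-luciferase, treated 24 h with compound at 37 °C, then lysed with luciferase reagent for 10 min at ambient before reading.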
FLuc counter = qHTS profiling assay for firefly luciferase inhibitor/activator using purifed enzyme and Km concentrations of substrates (counterscreen for miR-21 project); Luciferin 4-monooxygenase (Photinus pyralis), P08659; purified FLuc, Km substrates, luminescence inhibition; Potency, µM (series often up to 57.5 µM), without a hit: at the highest dose activity change, negative = inhibition, hits mostly inhibitors; actives 6.9% (n = 360,000);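 also: plate controls were vehicle for no effect and reference inhibitor for full effect; nearly all actives have a fitted effect of over 55% in size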
Target sequence (P08659 whole entry, looked up): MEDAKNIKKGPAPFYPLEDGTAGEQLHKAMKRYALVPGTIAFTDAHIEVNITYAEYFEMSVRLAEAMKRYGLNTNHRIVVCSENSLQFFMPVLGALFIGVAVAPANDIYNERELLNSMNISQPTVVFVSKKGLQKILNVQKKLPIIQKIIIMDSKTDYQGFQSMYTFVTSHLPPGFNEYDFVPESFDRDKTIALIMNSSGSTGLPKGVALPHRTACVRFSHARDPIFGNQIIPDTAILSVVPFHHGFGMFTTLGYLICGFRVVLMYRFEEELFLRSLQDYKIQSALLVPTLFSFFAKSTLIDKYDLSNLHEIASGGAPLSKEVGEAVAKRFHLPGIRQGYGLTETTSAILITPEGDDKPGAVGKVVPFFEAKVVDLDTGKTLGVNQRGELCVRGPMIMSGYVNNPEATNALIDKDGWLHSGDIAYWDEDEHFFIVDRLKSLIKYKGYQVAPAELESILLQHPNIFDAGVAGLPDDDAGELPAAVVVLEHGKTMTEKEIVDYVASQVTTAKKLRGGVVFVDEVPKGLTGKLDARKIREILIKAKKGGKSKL
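Purified P. pyralis luciferase, 10 nM final, with Km-level 10 uM D-luciferin and 10 uM ATP in 50 mM Tris acetate pH 7.5, 10 mM Mg acetate, 0.01% Tween-20, 0.05% BSA; 6-point qHTS titration about 60 µM downward; luminescence read.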
NPC1 prom act = qHTS Assay for NPC1 Promoter Activators; Potency, µM (top dose mostly 9.22 µM), for inactives: top-dose activation, hits mostly activators; Huh7 NPC1 promoter luciferase reporter, 24 h; actives 2.4% (n = 320,000); also: % of control where 0% means no effect; nearly all actives have a fitted effect of over 60% in size
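Stable NPC1-promoter luciferase Huh7 line; cpd (DMSO) 24 h, 37 °C, 5% CO2; Amplite luciferase reagent 10 min RT; luminescence readout. qHTS format.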
SMN2 splice enh = qHTS Assay for Enhancers of SMN2 Splice Variant Expression | HEK293 SMN2-luciferase splicing reporter, luminescence, 30-36 h | Potency, µM (series often up to 46.1 µM), inactives show top-dose activity change, positive = activation, usual class: activators | actives 2.8% (n = 210,000) | AID 1458, 2008; also: % of control where 0% means no effect; nearly all actives have a fitted effect of over 55% in size
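HEK293 cells carry an SMN2 minigene-luciferase reporter in which exon 7 inclusion puts luciferase in frame. Cells were seeded at 2000 cells/well, attached for 10-12 hours, then exposed to compounds for 30-36 hours at 37C before ONE-Glo luminescence.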
ELG1 genotox = qHTS screen for small molecules that induce genotoxicity in human embryonic kidney (HEK293T) cells expressing luciferase-tagged ELG1; HEK293T ELG1-luciferase reporter, luminescence, 16 h; Potency, µM (titrated, usually from 46 µM), inactives show at the highest dose activity change, positive = activation, hits mostly activators; actives 1.3% (n = 330,000); AID 504466, 2011; also: % of control where 0% means no effect; nearly all actives have a fitted effect of over 60% in size
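Reporter readout depends on ELG1 protein level, which increases with genetic stress. After 16 hr compound exposure at 37 °C, luciferase activity was quantified using ONE-Glo.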
KinaseGlo FLuc = Counterscreen for Luciferase (Kinase-Glo TM) Inhibition. actives 0.28% (n = 200,000). AID 1379, 2008. Potency, µM (titrated, usually from 38.3 µM), for the others: at the top dose activity change, negative = inhibition, actives largely listed as inhibitors. Luciferin 4-monooxygenase (Photuris pensylvanica), Q27757. Kinase-Glo luciferase, ATP luminescence, 8 min; also: % is scaled to controls: 0 for no effect and ±100 for the full control effect; nearly all actives have a fitted effect of over 60% in size
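Substrate mix (final 50 mM imidazole pH 7.2, 50 mM KCl, 7 mM MgCl2, 10 uM ATP, 0.01% Tween 20, 0.05% BSA) plus pin-tool compound, then Kinase-Glo detection mix; 8 min ambient, luminescence read.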
* hit, by the source's call; u = inconclusive; x = no result given; [ ] = another dose, or the depositor's remark. An excerpt weighted towards active compounds, which were near 7.5% of everything screened. Calls follow the shape of the dose curve; as a rule, active = well fitted curve in the direction sought with a large enough effect; inconclusive = small, poorly fitted or top-dose-only effect, or another doubt; inactive = no such curve, though single readings can be large; an effect the other way counts as inactive or inconclusive. Potency is read from the fitted curve at half-maximal effect.

SMILES	Rab9 prom act	FLuc counter	NPC1 prom act	SMN2 splice enh	ELG1 genotox	KinaseGlo FLuc
CNc1ncc(C(=O)c2ccc(Cl)cc2)s1	2.8µM*	11µM*	3.5µM*	13µM*	u	2%
Cc1cc(C)nc(NC(=O)CSc2nc3cc(Cl)ccc3s2)n1	0%	u	0%	23%	1%	16%
CCCCn1c(N)c(N(CC(C)C)C(=O)c2c(-c3ccccc3)noc2C)c(=O)[nH]c1=O	-5%	0%	-2%	x	-2%	x
Cc1[nH]n(-c2ccccc2)c(=O)c1/C=C1\C=NN=C1c1ccccc1	0%	12µM*	-1%	x	12%	x
CCOc1cc(/C=N/NC(=O)c2nn(C)cc2Br)ccc1OCc1ccccc1Cl	-1%	u	-1%	-16%	-14%	13%
COc1ccc(-n2nc([N+](=O)[O-])c(=NCCCN3CCCC3=O)n2O)cc1	1.6µM*	-2%	u	31%	u	-3%
Cc1[nH]c2ccccc2c1/C=N/NC(=O)c1cc(-c2cccs2)[nH]n1	-1%	15µM*	-4%	9%	-5%	2%
c1ccc(Cc2cc(-c3ccccc3)on2)cc1	u	12µM*	28%	u	u	-2%
Cc1nn(-c2ccccc2)c(Cl)c1/C=N/NC(=O)CNc1n[nH]c(=O)[nH]c1=O	-1%	u	1%	-9%	2%	0%
Cc1cc(C)n2nc(Nc3ccccc3)cc2n1	23%	17µM*	18%	25%	29%	-7%
CCOC(=O)CSc1nnc(-c2ccc(OC)cc2OC)o1	2%	9.5µM*	0%	7%	3%	-3%
C/C(=N/OC(=O)C1CC12CCC2)c1ccc(Br)cc1 (stereo not drawn)	2%	6.7µM*	-1%	15%	-4%	3%
O=C(CSc1nnc(-c2ccccc2F)o1)NC1CC1	x	x	x	x	10%	x
Cc1cccc(Nc2nnc(-c3ccc(C)c(S(=O)(=O)N4CCOCC4)c3)c3ccccc23)c1	x	-13%	x	-14%	x	x
Cc1cccc(C(=O)O/N=C(\N)c2ccccn2)c1	4µM*	0.27µM*	1.6µM*	x	2.6µM*	x
COc1cc(C(=S)N2CCOCC2)cc(OC)c1OS(=O)(=O)c1ccc(C)cc1	-1%	0%	-3%	x	u	x
CCC(C(=O)NCc1ccco1)N(C(=O)CNS(=O)(=O)c1ccccc1)c1ccccc1C (stereo not drawn)	-5%	4%	-5%	2%	-2%	-3%
CCOc1ccc(CNC(=O)C2CCN(S(=O)(=O)N3CCC(C)CC3)CC2)cc1OC	x	2%	x	x	x	x
S=C1NCCNC(=S)NCCOCCOCCN1	-6%	5%	-1%	4%	-14%	12%
Cc1cc(C)cc(Nc2cc(-c3ccccc3)nc(C)n2)c1	x	-17%	x	x	x	x
CCS(=O)(=O)C1=NN2C(=N)/C(=C\c3ccc(OC(=O)c4ccco4)c(Br)c3)C(=O)N=C2S1	-2%	15µM*	-4%	x	2%[9.26 µM]	x
COc1ccccc1OC[C@H](O)COC(N)=O	x	x	x	-4%[20.6 µM]	x	2%[17.1 µM]
O=C(NCc1cccnc1)C1COc2ccccc2O1 (stereo not drawn)	3%	1%	-1%	-10%	1%	4%
Cc1ccc(O)c(NC(=O)c2cc(-c3ccccc3Cl)on2)c1	u	u	u	x	16µM*	x
Cc1ccc(-c2ccc(=O)[nH]n2)cc1	12%	0%	0%	1%	5%	0%
SMILES	Rab9 prom act	FLuc counter	NPC1 prom act	SMN2 splice enh	ELG1 genotox	KinaseGlo FLuc
CC(C)Oc1ccc(C(=O)Nc2nc3ccccc3[nH]2)cc1	u	0.12µM*	u	x	u	x
Cc1noc(NS(=O)(=O)c2ccc(N/C=C\C(=O)c3ccncc3)cc2)c1C	9%	-1%	-3%	-4%	-4%	14%
COc1ccc(O)c(-c2cc(-c3ccccc3Cl)[nH]n2)c1	24%	11µM*	24%	x	u	x
CCCOc1ccc(C(=O)Nc2ccc(NC(=O)c3cccs3)cc2)cc1	12%	-3%	1%	x	5%	x
Cc1cc(N2CCCCC2)nc2ccc(NC(=O)c3cccc(Cl)c3)cc12	x	-1%	x	x	x	x
Cn1c(SCC(=O)Nc2ccc3c(c2)OCCO3)nnc1C1CC1	1%	u	10%	x	0%	x
COc1ccc(/C=C/C(=O)NC(=S)Nc2ccc(S(=O)(=O)Nc3cc(C)on3)cc2)cc1	-1%	15µM*	-7%	x	4%	x
CCN(CC)CCNC(=O)C(=O)Nc1c2c(nn1-c1ccc(F)cc1)CSC2	x	2%	x	x	x	x
Cc1cccc(SCC(=O)Nc2ccc3c(c2)OCCO3)c1	4µM*	u	2µM*	x	-1%	x
Cc1csc(NC(=O)c2cc3c(s2)CCCC3)n1	u	0.27µM*	0.56µM*	x	u	x
CCOc1ccc(NC(=O)c2ccco2)cc1	0.63µM*	4.8µM*	0.71µM*	10µM*	u	-22%
COc1ccc(S(=O)(=O)c2c(O)c3ccc(C(=O)Nc4ccccc4)cc3[nH]c2=O)cc1	-2%	u	-1%	x	-1%	x
C(=N\NC1=Nc2cccc3cccc1c23)/c1ccccn1	-23%	1.5µM*	-34%	-44%	u	-3%
COc1ccc(-c2cc(=O)c3cc(C)ccc3[nH]2)cc1	3.2µM*	1.7µM*	3.2µM*	7.1µM*	13µM*	-5%[39.9 µM]
Cc1ccc(Nc2ccc(C(=O)NC3CCCCC3)cn2)cc1	19%	u	20%	x	7%	x
CN(C)CCNC(=O)C(=O)C1C(=O)Nc2ccccc21 (stereo not drawn)	9%	0%	0%	3%	-2%	-2%
Cc1[nH]n(C(N)=S)c(=O)c1N=Nc1cc(-c2ccc(Br)cc2)[nH]n1	u	1.7µM*	22%	u	8%	1%
CCC(=O)Nc1ccc(C(=O)Nc2ccc3c(c2)OCO3)cc1	14%	u	18%	2%	11%	-4%
CC(C)(C)C(=O)OCc1cn(-c2ccc(Cl)cc2)nn1	11%	15µM*	u	0%	u	-4%
Nc1c2c(=O)oc(-c3ccccc3)cc2nn1-c1ccccc1	0.71µM*	4.8µM*	u	13µM*	u	4%
O=C1/C(=C/c2ccccc2)Oc2cc(OC(=O)N3CCOCC3)ccc21	20%	13µM*	u	u	9%	-1%
CN(C)/C=C(\C#N)C(=O)N/N=C/c1ccccc1	2.2µM*	u	22%	u	14%	-2%
COc1ccccc1NC(=O)Nc1nc(CC(=O)Nc2cccc(F)c2)cs1	8%	17µM*	-6%	x	-9%	x
O=[N+]([O-])c1ccc(C(c2sc3nc(-c4ccco4)nn3c2O)N2CCN(c3cccc(Cl)c3)CC2)cc1 (stereo not drawn)	x	19µM*	x	x	x	x
O=C(Nc1ccc(Br)cc1)c1cccc(N2C(=O)C3CCCCC3C2=O)c1 (stereo not drawn)	7%	u	5%	x	-1%	x
CC(=O)NS(=O)(=O)c1ccc2sc(C)nc2c1	2%	-1%	1%	x	-2%	x

Assay outcomes from PubChem BioAssay.
